A selection: hits, their analogues and other compounds. The true share with any hit is near 3.3%.
FGF22 binding – binders of recombinant human FGF22 by thermal shift; Q9HCT0; SYPRO orange fluorescence; percent of sucrose octasulfate shift, DMSO zero; activity (Tm shift, normalised), % at 9.99 µM; 340,000 compounds, 1.5% hits; AID 651658;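 active = mean Tm shift, scaled 0 neutral to 100 positive control, at about 1.3% or above, every replicate too, limit read from the data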
ERAP1 inh – ERAP1 (human) enzyme inhibition. recombinant ERAP1, Leu-AMC fluorescence, 60 min. AID 652197. inhibition, % at 10.7 µM. 340,000 compounds, 0.15% hits;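 active = mean replicate inhibition of at least 30%, or all replicates individually reaching that 30% level; inactive = mean below 30% and not every replicate reaching it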;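 note: 0% = neutral control wells and 100% = L-leucinethiol positive control wells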
Target sequence (Q9NZ08 whole entry, looked up): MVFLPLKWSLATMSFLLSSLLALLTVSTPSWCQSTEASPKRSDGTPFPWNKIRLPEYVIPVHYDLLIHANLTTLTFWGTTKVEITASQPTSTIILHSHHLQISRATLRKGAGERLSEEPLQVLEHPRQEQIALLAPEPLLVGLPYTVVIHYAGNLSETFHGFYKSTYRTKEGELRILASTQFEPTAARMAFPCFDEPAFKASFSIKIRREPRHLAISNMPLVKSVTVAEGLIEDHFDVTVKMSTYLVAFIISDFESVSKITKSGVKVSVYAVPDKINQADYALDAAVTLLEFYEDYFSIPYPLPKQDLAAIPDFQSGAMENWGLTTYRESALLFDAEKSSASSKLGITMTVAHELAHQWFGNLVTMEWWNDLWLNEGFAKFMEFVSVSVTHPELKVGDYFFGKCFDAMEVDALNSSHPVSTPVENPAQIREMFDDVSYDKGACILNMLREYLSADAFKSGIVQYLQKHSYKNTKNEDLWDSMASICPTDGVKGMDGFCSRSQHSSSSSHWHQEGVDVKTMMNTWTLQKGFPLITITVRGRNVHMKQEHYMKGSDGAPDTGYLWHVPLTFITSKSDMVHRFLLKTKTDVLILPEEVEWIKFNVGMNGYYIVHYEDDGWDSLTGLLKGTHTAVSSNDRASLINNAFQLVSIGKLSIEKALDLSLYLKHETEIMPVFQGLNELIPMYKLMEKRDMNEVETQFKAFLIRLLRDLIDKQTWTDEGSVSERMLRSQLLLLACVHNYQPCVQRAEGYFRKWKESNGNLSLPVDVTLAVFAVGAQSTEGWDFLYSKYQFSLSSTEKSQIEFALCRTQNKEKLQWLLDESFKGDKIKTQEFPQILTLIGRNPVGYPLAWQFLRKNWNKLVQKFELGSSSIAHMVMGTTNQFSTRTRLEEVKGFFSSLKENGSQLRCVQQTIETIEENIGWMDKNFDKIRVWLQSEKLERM
SIRT5 inh – sirtuin-5 (human) deacylase inhibition; 330,000 compounds, 1.1% hits; inhibition, % at 15 µM; AID 652115; Q9NXA8; Purified SirT5, succinyl-peptide AMC, trypsin-coupled fluorescence; in the data active = inhibition above about 15%
Casp6 inh – inhibitors of human caspase-6. P55212. purified caspase-6, Z-VEID-R110 cleavage fluorescence. inhibition, % at 12.5 µM. 350,000 compounds, 0.53% hits;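 active = mean inhibition across replicates at least about 35%, with every replicate also reaching that limit, limit read from the data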;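 note: 0% = median of neutral control wells and 100% = no fluorescence left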
GSIS activator – primary screen for activators of insulin secretion dependent on glucose, INS-1E cells, GLuc reporter luminescence; 370,000 compounds, 0.61% hits; AID 743287; INS-1E GLuc reporter insulin secretion, 2-3 h; activation, % at 16.6 µM;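 active = lowest replicate activation of at least 40%, so every replicate reaches that level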;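 note: 0% = median of neutral control wells and 100% = median of IBMX positive control wells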
* marks the source's active call; other numbers are inactive results; / = no result given; ! = not active in a repeat.

SMILES | FGF22 binding | ERAP1 inh | SIRT5 inh | Casp6 inh | GSIS activator
CCCN(C)C[C@@H]1Oc2cc(C#CCC3CCCC3)ccc2S(=O)(=O)N([C@H](C)CO)C[C@@H]1C | 0 | 3 | 13 | -3 | -2
Cc1noc(/C=C/N(C)C)c1S(=O)(=O)N1CCCC(C(=O)N2CCCCC2)C1 (stereo unspecified) | 0 | 9 | 17* | 2 | /
Oc1c(Br)cc(Br)cc1C=Nc1ccc2[nH]ncc2c1 | 0 | -7 | -1 | -2 | -2
CC(C)CC#Cc1ccc2c(c1)O[C@@H](CN(C)C(=O)Nc1ccccc1F)[C@H](C)CN([C@H](C)CO)S2(=O)=O | 0 | 0 | 3 | -1 | -12
COc1ccc(C(=O)/C=C/c2ccc(OCc3ccccc3)cc2)cc1CSCC(=O)O | 41 | -30 | 5 | 44* | -39
C=C(C)CN(CC)C(=O)c1ccc(OC2CCN(S(=O)(=O)N(C)C)CC2)cc1 | 1 | 1 | 17* | 0 | -8
C[C@@H]1CCCCO[C@H](CN(C)C(=O)Nc2ccc3c(c2)OCO3)[C@@H](C)CN([C@@H](C)CO)C(=O)c2cc(NS(C)(=O)=O)ccc2O1 | 0 | -2 | -7 | 1 | 10
Cc1csc(=O)n1CCC(=O)OCc1nnc(-c2ccc([N+](=O)[O-])cc2)o1 | 0 | -3 | -6 | 52* | /
COc1cccc(-c2ccc([C@@H]3[C@H]4CN(C(=O)C5CCC5)CC(=O)N4[C@H]3CO)cc2)c1 | / | -1 | -2 | 2 | -3
CC(=O)NCCCc1nc2ccccc2n1Cc1cc(C)ccc1C | 0 | -1 | -1 | 3 | 9
COc1ccc(C(=O)N(C)Cc2ccccc2)cc1Br | 0 | 1 | 18* | 2 | 18
C[C@H](CO)N1C[C@H](C)[C@@H](CN(C)Cc2ccc(-c3ccccc3)cc2)Oc2ccc(NS(=O)(=O)c3cn(C)cn3)cc2CC1=O | / | / | / | / | 19
COc1cccc(CN2CCN(CCCc3ccccc3)C(CCO)C2)c1OC (stereo unspecified) | 0 | -4 | -1 | -2 | -27
Nc1ncc(-n2cncn2)c(-c2ccccc2)n1 | 43* | -7 | 2 | -2 | 12
COc1cc(CC(=O)Nc2ccccc2N2CCOCC2)cc(OC)c1OC | 43* | 4 | 1 | 3 | -4
CC1CCCN(c2nc(NCc3ccco3)nc(N)c2[N+](=O)[O-])C1 (stereo unspecified) | 0 | 6 | 0 | 4 | 27
O=C(CCN1C(=O)/C(=C/c2ccco2)SC1=S)Nc1ccc(O)cc1C(=O)O | 0 | 6 | 48* | 70* | -5
CC(C)NC(=O)N[C@@H]1CC[C@H](CC(=O)NCCN2CCCC2)O[C@H]1CO | 0 | 2 | 3 | -3 | -6
O=C1NC(=O)C(Cc2ccccc2)(c2ccccc2)N1 (stereo unspecified) | 0 | 1 | / | -4 | 9
C[c-]1[c-](C)[c-](C)[c-](C)[c-]1C.[Fe].c1cc2nccc(N3CCCC3)[c-]2c1 (stereo unspecified) | 0 | 4 | 1 | 38*! | -2
CCCC#Cc1ccc2c(c1)O[C@H](CN(C)C(=O)Nc1ccc(OC)cc1)[C@@H](C)CN([C@H](C)CO)S2(=O)=O | 0 | 1 | 13 | -2 | -26
Cc1ccc2nc(-c3ccc(NC(=O)COC(=O)c4ccc(Br)o4)cc3)sc2c1 | / | / | / | / | 1
S=c1[nH]c2ncccc2o1 | 0 | 1 | 0 | 3 | 9
COc1ccccc1NC(=O)N1CC(=O)N2[C@H](CO)[C@H](c3ccc(-c4cccc(C)c4)cc3)[C@@H]2C1 | / | -1 | -1 | 2 | -26
COc1cc(OC)cc(C(=O)NCC(=O)OCC(=O)c2ccc3c(c2)-c2ccccc2C3)c1 | 45* | 1 | -3 | -5 | 10
SMILES | FGF22 binding | ERAP1 inh | SIRT5 inh | Casp6 inh | GSIS activator
COc1ccc(/C=C/C2=NN(Cc3ccccc3)C(=O)CC2)cc1 | 43* | -3 | 2 | -2 | -13
c1ccc(CNC23CC4CC(CC(C4)C2)C3)nc1 | 43* | 3 | 7 | -5 | 8
CN(C)CC#Cc1ccc([C@@H]2[C@H](CO)N3C(=O)CN(C(=O)Cc4ccccc4)C[C@@H]23)cc1 | / | 0 | 0 | -3 | 14
CC(C)NC(=O)Nc1ccc2c(c1)C(=O)N([C@@H](C)CO)C[C@@H](C)[C@H](CN(C)CC1CCCCC1)O2 | 0 | 0 | -6 | -3 | 6
COc1ccc2c3c(n(C)c2c1)[C@@H](CO)N(Cc1nccs1)CC31CCN(CC2CCCC2)CC1 | / | / | / | / | -7
C[C@H](CO)N1C[C@H](C)[C@@H](CN(C)C(=O)NC2CCCCC2)OCCCC[C@H](C)Oc2ccc(NC(=O)C3CCCCC3)cc2C1=O | 1 | 5 | 16* | -1 | -10
CC1C[N+](=C2C=C(N3CCOCC3)CC(C)(C)C2)CC(C)O1 (stereo unspecified) | 0 | 55* | 3 | -1 | -5
O=C(N/N=C/c1ccc([N+](=O)[O-])o1)C1CC1 | 0 | 6 | 10 | 42* | /
COc1ccc(CN(C)C[C@@H]2Oc3ccc(NC(=O)NC4CCCCC4)cc3CC(=O)N([C@H](C)CO)C[C@@H]2C)cc1 | 0 | -2 | 15* | -2 | -16
COc1cc(/C=C(/C#N)c2nc3ccccc3[nH]2)ccc1OCc1ccc(C(=O)O)o1 | 1 | 23 | 18* | 24 | -23
O=C(c1cnccn1)N1C[C@H]2[C@@H](c3ccccc31)[C@@H](CO)N2Cc1ccc2c(c1)OCO2 | -1 | 3 | 11 | 2 | 4
CN1CCN(C(=O)[C@H]2[C@H](CO)[C@H]3Cn4c(cccc4=O)[C@H]3N2Cc2ccccc2F)CC1 | 0 | 0 | -2 | -1 | 3
CC(C)(C)NC(=O)C(c1ccccn1)N(C(=O)c1csnn1)C1CCCC1 (stereo unspecified) | 0 | -1 | 27* | -4 | 18
Cc1cc(=O)oc2cc(OCC(=O)Nc3ccccc3C(N)=O)c(Cl)cc12 | 43* | 0 | -1 | 5 | 11
O=C(CNCc1ccccc1)Nc1ccccc1-c1ccccc1 | 44* | 1 | -2 | 2 | 6
CC(=O)N1[C@@H](CO)[C@@H]2c3ccccc3N(C(=O)Nc3cc(F)ccc3F)C[C@@H]21 | 0 | 1 | 0 | 0 | 9
O=C(NCCc1ccccc1)c1cc(=O)[nH]c2ccccc12 | 43* | 3 | -5 | -4 | 2
CC1CCC(C(C)C)C(OC(=O)COC(=O)c2ccc(N)cc2)C1 (stereo unspecified) | / | / | / | / | -7
Cc1occc1C(=O)NCc1ccco1 | 0 | 1 | -2 | 41* | /
COc1cc(-c2noc(C)c2/C=C/c2ccc(C(=O)O)cc2)cc(OC)c1OC | 0 | 42* | 7 | 35* | /
CCC(=O)N(C)C[C@@H]1Oc2ncc(-c3ccc(F)cc3)cc2C(=O)N([C@@H](C)CO)C[C@@H]1C | 0 | 2 | 24* | -1 | -1
Cc1ccc(-c2nc(N)s[n+]2-c2ccccc2)cc1 | 0 | -3 | 1 | 1 | 12
CSCCC(NC(=O)c1ccc(C(C)(C)C)cc1)C(=O)O (stereo unspecified) | 44* | 1 | -5 | -2 | -4
CCC(=O)Nc1ncc2c(n1)CC(c1ccco1)CC2=O (stereo unspecified) | / | / | / | / | 3

Bioassay records (PubChem)
